Reference: PubChem BioAssay (NCATS)
Values joined by “and” are separate entries in the source; they are usually repeats but may differ in a detail not shown here. Identical values can stand only once. Results filed as inconclusive are left out. Where a call stands in place of a potency, no number is given. A number with no mark means an inactive call. Active and inactive are the calls of the source. The call rests on the fitted dose curve; in most records, active means well fitted curve in the direction sought with a large enough effect; inconclusive means small, poorly fitted or top-dose-only effect, or another doubt; inactive means no such curve, though single readings can be large; an effect the other way counts as inactive or inconclusive.

Experiments:
[1] = biological target: Cellular tumor antigen p53 (Homo sapiens) (UniProt P04637); experiment: Primary qHTS for small molecule compounds that upregulate eGFP-tagged delta133p53alpha (in N-terminal) cells. (AID 2060322); details: NCI-H358 eGFP-delta133p53alpha fluorescence, 24 h; activation: stronger effect = higher value; further: nearly all actives have a fitted effect of over 75% in size; further: potency means the concentration at half of the fitted maximal effect;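 on activation: cells pre-induced with doxycycline then dosed without doxycycline; series mostly up to about 56 µM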
Cellular tumor antigen p53 (Homo sapiens), sequence (P04637 whole entry, looked up): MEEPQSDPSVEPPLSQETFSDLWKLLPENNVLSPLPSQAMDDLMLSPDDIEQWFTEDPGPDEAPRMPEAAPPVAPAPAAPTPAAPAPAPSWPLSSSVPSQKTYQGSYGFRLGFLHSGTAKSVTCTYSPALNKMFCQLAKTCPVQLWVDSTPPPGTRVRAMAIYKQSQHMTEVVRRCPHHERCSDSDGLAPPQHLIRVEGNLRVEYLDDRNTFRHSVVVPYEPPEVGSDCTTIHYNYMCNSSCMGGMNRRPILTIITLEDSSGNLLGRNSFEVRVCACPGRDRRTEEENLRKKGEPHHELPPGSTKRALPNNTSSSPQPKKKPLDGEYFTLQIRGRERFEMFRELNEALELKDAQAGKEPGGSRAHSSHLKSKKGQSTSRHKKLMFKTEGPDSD
Summary of the method: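 NCI-H358 cells pre-induced 24 h with 10 ng/ml doxycycline for eGFP-delta133p53alpha, plated dox-free and exposed 24 h at 37C to titrated compounds. Fixed, Hoechst-stained; gated GFP peak intensity by laser scanning cytometry, normalized to DMSO (0%) and 57.5 uM 5-azacytidine (100%).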

[2] = biological target: Aldehyde dehydrogenase, mitochondrial (Homo sapiens) (UniProt P05091); experiment: qHTS for Inhibitors of the Aldehyde Dehydrogenase Family (ALDH2) Primary screen (AID 2061308); further: nearly all actives have a fitted effect of over 55% in size
[3] = biological target: Retinaldehyde dehydrogenase 3 (Homo sapiens) (UniProt P47895); experiment: qHTS for Inhibitors of the Aldehyde Dehydrogenase Family (ALDH1A3) Validation screen (AID 2061312); further: nearly all actives have a fitted effect of over 45% in size
[4] = biological target: Retinaldehyde dehydrogenase 3 (Homo sapiens) (UniProt P47895); experiment: qHTS for Inhibitors of the Aldehyde Dehydrogenase Family (ALDH1A3) Primary screen (AID 2061315)
[5] = BET inhibitor-based combinations targeting novel dependencies in MECOM-rearranged (r) AML: SET-2 cell line (AID 2202231); details: SET-2 AML cells viability, CellTiter-Glo luminescence, 48 h; viability: stronger effect = lower value, concentration not given here; further: nearly all actives have a fitted effect of over 35% in size; further: potency means the concentration at half of the fitted maximal effect
Summary of the method: (§1)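 500 cells/well; 11-pt dose curve; 48 h, standard incubator; CellTiter-Glo luminescence after 15 min RT; DMSO/empty-well normalization; AUC plus Z-AUC (mean-centered within each line).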

[6] = BET inhibitor-based combinations targeting novel dependencies in MECOM-rearranged (r) AML: MV-4-11 cell line (AID 2202233); further: nearly all actives have a fitted effect of over 45% in size; further: potency means the concentration at half of the fitted maximal effect
Summary of the method: (§2)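 Cells were plated at 500 per well and exposed to each drug across an 11-point dose range for 48 hr at standard incubator conditions. Viability was read by CellTiter-Glo luminescence, and activity was expressed as AUC and per-cell-line Z-transformed AUC.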

[7] = BET inhibitor-based combinations targeting novel dependencies in MECOM-rearranged (r) AML: UCSD-AML1 cell line (AID 2202235); further: nearly all actives have a fitted effect of over 40% in size; further: potency means the concentration at half of the fitted maximal effect
Summary of the method: as §2

[8] = BET inhibitor-based combinations targeting novel dependencies in MECOM-rearranged (r) AML: AML-194 cell line (AID 2202237; further: nearly all actives have a fitted effect of over 40% in size; further: potency means the concentration at half of the fitted maximal effect)
Summary of the method: as §1

[9] = BET inhibitor-based combinations targeting novel dependencies in MECOM-rearranged (r) AML: AML-191 cell line (AID 2202236; further: nearly all actives have a fitted effect of over 35% in size; further: potency means the concentration at half of the fitted maximal effect)
Summary of the method: as §1

[10] = BET inhibitor-based combinations targeting novel dependencies in MECOM-rearranged (r) AML: OCI-AML3 cell line (AID 2202232); details: Potency: OCI-AML3 viability; further: nearly all actives have a fitted effect of over 35% in size; further: potency means the concentration at half of the fitted maximal effect
Summary of the method: as §1

[11] = BET inhibitor-based combinations targeting novel dependencies in MECOM-rearranged (r) AML: HNT-34 cell line (AID 2202234); further: nearly all actives have a fitted effect of over 35% in size; further: potency means the concentration at half of the fitted maximal effect
Summary of the method: as §2

| Compound | activation [1] | Potency [2] | Potency [3] | Potency [4] | Potency [5] | Potency [6] | Potency [7] | Potency [8] | Potency [1] | viability [5] | Potency [9] | Potency [10] | Potency [11] |
| --- | --- | --- | --- | --- | --- | --- | --- | --- | --- | --- | --- | --- | --- |
| Cc1cc(-c2ncc(CC(=O)Nc3ccc(-c4cnccn4)cn3)cc2C)ccn1 | -9.46% and -6.68% | inactive | inactive | inactive | 11.8 µM (active) | 8.33 µM (active) | 26.3 µM (active) | inactive |  |  |  |  |  |
| COc1cc2c(NC3CCN(CC4CCCCC4)CC3)nc(N3CCCN(C(C)C)CC3)nc2cc1OCCCN1CCCCC1 |  | inactive | inactive | inactive |  | 6.61 µM (active) | 10.5 µM (active) | 16.6 µM (active) | 43.2 µM (active) | 104% | 9.34 µM (active) |  |  |
| CC[C@H](CC#N)OC(=O)N[C@@H](C)c1cccc(NC(=O)Nc2ccc(-c3cnco3)c(OC)c2)c1 | 7.84% and -10.5% | inactive | inactive | inactive |  | 0.235 µM (active) | 0.296 µM (active) |  |  |  |  | 0.468 µM (active) | 0.525 µM (active) |
| Nc1ncnc2c1c(-c1cccc(OCc3ccccc3)c1)cn2C1CC(CN2CCC2)C1 (centres undefined) | 26% and 8.59% | inactive | inactive | inactive | 16.6 µM (active) |  |  | 16.6 µM (active) |  |  | 18.6 µM (active) |  |  |
| CN(C)N(C)C(=O)[C@@]1(Cc2ccccc2)CCCN(C(=O)[C@@H](Cc2c[nH]c3ccccc23)NC(=O)C(C)(C)N)C1 | -17.2% | inactive | inactive | inactive |  |  | inactive | inactive |  | 113% | inactive |  | 16.6 µM (active) |
| COc1cc(CCc2cc(NC(=O)c3ccc(N4C[C@@H](C)N[C@@H](C)C4)cc3)n[nH]2)cc(OC)c1 | 1.33% and -3.34% | inactive | inactive | inactive |  | 2.09 µM (active) | 7.42 µM (active) | 14.8 µM (active) |  |  | 16.6 µM (active) | 18.6 µM (active) | 7.42 µM (active) |
| C=C1[C@H](CO)[C@@H](O)C[C@@H]1n1cnc2c(=O)[nH]c(N)nc21 | -3.34% | inactive | inactive | inactive |  |  |  | inactive |  | 117% | 18.6 µM (active) |  |  |
| O=C(NC[C@H](O)CN1CCc2ccccc2C1)c1cc(NC2COC2)ncn1 | 11.2% and -21.4% | inactive | inactive | inactive |  |  | inactive | inactive |  | 97% | inactive |  | inactive |
| CC(=O)N1CCN(CCOc2ccc(C3CCN(C4=Nn5c(nnc5C(F)(F)F)CC4)CC3)cc2)CC1 | -2.39% | inactive | inactive | inactive | 14.8 µM (active) |  |  |  |  |  | inactive |  | inactive |
| Cc1cc(C)cc(NC(=O)Cc2ccc(OC(C)(C)C(=O)O)cc2)c1 | -4.3% | inactive | inactive | inactive |  | inactive | inactive | inactive |  |  | inactive | inactive | inactive |
| O=C(C(c1ccccc1)c1ccccc1)N1CCN(CC(O)COc2cccc3ncccc23)CC1 (centres undefined) | 4.77% | inactive | inactive | inactive | 20.9 µM (active) | 18.6 µM (active) |  |  |  |  | 18.6 µM (active) |  |  |
| CNC(=O)c1ccc(N2C(=S)N(c3cnc(C#N)c(C(F)(F)F)c3)C(=O)C23CCC3)cc1F | -16.4% and 8.59% | inactive | inactive | inactive |  |  | inactive | inactive |  | 98% | inactive |  | inactive |
| C[C@]12CC[C@H](O)CC1=CCC1C2CC[C@]2(C)C(n3cnc4ccccc43)=CCC12 (some centres undefined) | 20.1% and 28.6% | inactive | inactive | inactive |  |  | inactive | inactive |  | 118% | 18.6 µM (active) |  | inactive |
| C[C@H]1Oc2cc(cnc2N)-c2c(nn(C)c2C#N)CN(C)C(=O)c2ccc(F)cc21 | 1.43% and -2.96% | inactive | inactive | inactive |  | 18.6 µM (active) |  |  |  | 98.3% | 1.32 µM (active) |  |  |
| Cn1cc(-c2cnn3c(N)c(Br)c([C@@H]4CCCNC4)nc23)cn1 | 3.82% | inactive | inactive | inactive |  | 0.468 µM (active) |  |  |  |  |  | 13.2 µM (active) |  |
| Cn1cc(-c2ccc3nnc(C(F)(F)c4ccc5ncccc5c4)n3n2)cn1 | -10% and 1.43% | inactive | inactive | inactive |  |  | inactive | inactive |  | 106% |  |  |  |
